Laboratory results reported in PubChem BioAssay (NCATS).
Where “and” joins values, the source holds several entries; their conditions need not be identical. Identical values can stand only once. Inconclusive results are not listed. A number with no mark means an inactive call. Calls of active or inactive are those of the source. The call rests on the fitted dose curve; in most records, active means well fitted curve in the direction sought with a large enough effect; inconclusive means small, poorly fitted or top-dose-only effect, or another doubt; inactive means no such curve, though single readings can be large or run the other way.

test: qHTS Assay for Identifying Gametocytocidal Compounds (AID 743244);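 on max response: actives lower the fluorescent signal which means gametocytes are killed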; settings: P. falciparum 3D7 stage III-V gametocytes, alamarBlue, 72 h; max response: active compounds read low
Method in brief: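 3D7 gametocytes, stages III–V, 20,000/well; cpd 72 h, 37 °C/5% CO2; + alamarBlue 24 h; fluor. Ex 525/Em 598.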
On the % scale 0 is the no-effect control and ±100 the full control effect; potency means the concentration at half of the fitted maximal effect.

Row | SMILES | max response | Potency
1 | Clc1ccc(C2(Cn3cncn3)OCCO2)c(Cl)c1 | -2.25% | 
2 | C[N+]1([O-])[C@@H]2CC(OC(=O)[C@H](CO)c3ccccc3)C[C@H]1[C@@H]1O[C@@H]12 (some centres not stated) | 4.15% and -13.5% | 
3 | [H+].[H+].[Hg+2].[O-]B([O-])[O-].[c-]1ccccc1 |  | 3.55 µM (active)
4 | O=C1OC2(c3cc(Br)c(O)cc3Oc3c2cc(Br)c(O)[c]3[Hg])c2ccccc21 (configuration not stated) | -1.46% | 
5 | [S]=[Sb](=[S])[S][Sb](=[S])=[S] | 3.55% | 
6 | CCC1(C)CC(=O)NC(=O)C1 | 2.58% | 
7 | O=c1ccc2cc(O[C@@H]3O[C@H](CO)[C@@H](O)[C@H](O)[C@H]3O)c(O)cc2o1 | 0.481% | 
8 | OC(c1ccccc1)(c1ccccc1)C1CN2CCC1CC2 (configuration not stated) | -14.7% | 
9 | O=P(O)(O)C(Cl)(Cl)P(=O)(O)O | -3.79% and -4.92% | 
10 | CC(C)CCC(=O)O[C@H]1CC[C@H]2[C@@H]3CCC4=CC(=O)CC[C@]4(C)[C@H]3CC[C@]12C | 13.7% | 
11 | CN1c2ccccc2C(NCCCCCCC(=O)O)c2ccc(Cl)cc2S1(=O)=O (configuration not stated) | -8.42% | 
12 | CNc1ccc(C(=O)CC(O)CCC(C)C2OC(=O)CC(O)CC(=O)CC(O)CC(O)CC(O)CC(O)CC3(O)CC(O)C(C(=O)OC)C(CC(O[C@@H]4O[C@H](C)[C@@H](O)[C@H](N)[C@@H]4O)/C=C/C=C/C=C/C=C/C=C/C=C/C=C/C2C)O3)cc1 (some centres not stated) | 22.8% | 
